From PubChem
DAX1 inh-1: DAX1 (NR0B1) inhibitors on StAR promoter, primary screen, cell-based, luminescence, SF-1 (NR5A1), full-length DAX-1; inhibition, % at 6.8 µM; AID 652010, 2013; hit rate 1.1% among 370,000; HEK293T StAR-luciferase reporter, SF-1/DAX-1 repression relief;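 active = inhibition above the mean over all tested compounds plus 3 SD, cut at about 3.6% in these data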;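 also: 0% = DAX-1 cells with DMSO and 100% = cells lacking DAX-1 with DMSO; higher inhibition means more luminescence from relief of DAX-1 repression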
hcDAF12 agonist: H. contortus DAF-12 nuclear receptor activators, primary screen, cell-based, luminescence, HEK293, lit1-tk-luc reporter; HEK293 hcDAF-12 lit1-tk-luc reporter; 0% DMSO, 100% Δ7-dafachronic acid; activation, % at 6.8 µM; hit rate 1.4% among 370,000; AID 652067, 2013;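 active = activation above the mean of all tested compounds plus 3 SD, cut at about 5.5% in these data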;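 also: 100% = response to 3 µM Δ7-dafachronic acid high control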
hgDAF12 agonist: H. glycines DAF-12 receptor agonists, primary screen, cell-based, luminescence, HEK293, GAL4 fusion, UAS-luciferase; Nuclear hormone receptor DAF-12 (Heterodera glycines), GAL4 fusion; HEK293 GAL4-hgDAF12 UAS-luciferase reporter, agonist luminescence; normalized to butyrate control; activation, % at 6.8 µM; hit rate 1.8% among 370,000; AID 687014, 2013;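 active = activation above a cutoff set at the mean of all screened compounds plus 3 SD, cut at about 10% in these data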;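 also: 0% = DMSO wells and 100% = sodium butyrate wells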
ssDAF-12 act: S. stercoralis DAF-12 nuclear receptor activators, primary screen, cell-based, luminescence, HEK293, GRIP1 co-expression, lit1-tk-luc; activation, % at 6.8 µM; HEK293 ssDAF-12/GRIP1 lit1-tk-luc reporter; % of 3 µM dafachronic acid response; Nuclear hormone receptor DAF-12 (Strongyloides stercoralis); hit rate 1% among 370,000;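 active = activation above the mean over all tested compounds plus 3 SD, cut at about 0.9% in these data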;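 also: 0% = DMSO-only wells and 100% = 3 µM delta7-dafachronic acid wells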
DAX1 inh-2: DAX1 (NR0B1) inhibitors, primary screen, cell-based, HEK293, Gal4-DAX1, luciferase luminescence; HEK293 Gal4-DAX1 luciferase reporter; inhibition, % at 6.75 µM; AID 504766, 2011; hit rate 0.99% among 340,000;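 active = inhibition above the mean over all tested compounds plus 3 SD, cut at about 4.2% in these data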;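 also: 0% = DAX1-transfected cells with DMSO and 100% = empty-vector control cells with DMSO; inhibition shows as a rise in luminescence from relieved DAX1 repression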
Target sequence (P51843 207-470 limits assumed): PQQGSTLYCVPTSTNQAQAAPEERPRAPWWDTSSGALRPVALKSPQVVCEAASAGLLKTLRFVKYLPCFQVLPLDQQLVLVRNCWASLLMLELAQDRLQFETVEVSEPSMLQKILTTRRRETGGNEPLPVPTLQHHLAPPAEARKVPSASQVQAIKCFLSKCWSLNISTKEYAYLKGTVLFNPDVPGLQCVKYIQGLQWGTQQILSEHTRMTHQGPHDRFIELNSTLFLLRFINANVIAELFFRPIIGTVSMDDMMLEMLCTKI
* marks the source's active call; other numbers are inactive results. A selection: hits, their analogues and other compounds. The true share with any hit is near 4.1%.

What do the screens show for `CCOC(=O)Cn1c(-c2cccnc2)nc(-c2ccccc2)c1-c1ccccc1`?
DAX1 inh-1: -1; hcDAF12 agonist: -3; hgDAF12 agonist: 2; ssDAF-12 act: -1; DAX1 inh-2: -2

What do the screens show for `COC(=O)c1cc(-c2ccc(Cl)s2)c(=O)n2c1CCC2`?
DAX1 inh-1: 1; hcDAF12 agonist: 6.5*; hgDAF12 agonist: 2; ssDAF-12 act: -1

How did CC(C)c1nnc(NC(=O)c2sc3ccccc3c2Cl)s1 do in these assays?
DAX1 inh-1: 1; hcDAF12 agonist: 5.9*; hgDAF12 agonist: 10; ssDAF-12 act: 0; DAX1 inh-2: 3

How did O=C(CCc1ccc(S(=O)(=O)NC2CCCCC2)cc1)NCc1cccnc1 do in these assays?
DAX1 inh-1: 0; hcDAF12 agonist: -2; hgDAF12 agonist: -1; ssDAF-12 act: -1; DAX1 inh-2: 3

How did Clc1cccc(/C(Cc2nc3ccccc3[nH]2)=N\Nc2ccccc2)c1 do in these assays?
DAX1 inh-1: 1; hcDAF12 agonist: 1; hgDAF12 agonist: 3; ssDAF-12 act: 1.0*; DAX1 inh-2: 0

What do the screens show for `Cc1nn(C)c(C)c1CNC(=O)Nc1cccc(Cl)c1`?
DAX1 inh-1: 4.0*; hcDAF12 agonist: 2; hgDAF12 agonist: 11*; ssDAF-12 act: 0; DAX1 inh-2: 2

How did Cc1c(C(=O)c2ccccc2)oc2ccc3ccccc3c12 do in these assays?
DAX1 inh-1: 1; hcDAF12 agonist: 2; hgDAF12 agonist: 8; ssDAF-12 act: -1; DAX1 inh-2: 6.6*

What do the screens show for `CC(C)C[C@@H]1COc2cc(N3CCCC3)ccc2S(=O)(=O)N1C`?
DAX1 inh-1: -1; hcDAF12 agonist: -1; hgDAF12 agonist: -2; ssDAF-12 act: -1

How did CN1CCC(N[C@@H](Cc2c[nH]c3ccccc23)C(=O)NCCCc2ccccc2)(C(=O)NCCc2c[nH]c3ccccc23)CC1 do in these assays?
hcDAF12 agonist: 6.3*; hgDAF12 agonist: 3; ssDAF-12 act: -1

Results for COc1ccc2c(c1)CCC/C2=N/OC(=O)c1ccccc1OC ?
DAX1 inh-1: 0; hcDAF12 agonist: -1; hgDAF12 agonist: 3; ssDAF-12 act: -1; DAX1 inh-2: -1

Results for O=C(NC1CCCCN(Cc2cccc(F)c2)C1=O)c1cccc(F)c1 (stereo unspecified) ?
DAX1 inh-1: -1; hcDAF12 agonist: -1; hgDAF12 agonist: -2; ssDAF-12 act: -2

What do the screens show for `Nc1[nH]n(-c2ccccc2)c(=O)c1N=Nc1ccccc1[N+](=O)[O-]`?
DAX1 inh-1: 1; hcDAF12 agonist: 2; hgDAF12 agonist: 8; ssDAF-12 act: 0; DAX1 inh-2: 2

What do the screens show for `CCCc1nc2c3ccccc3ccn2c1CC1CCCCC1`?
DAX1 inh-1: 1; hcDAF12 agonist: 6.2*; hgDAF12 agonist: 6; ssDAF-12 act: 0

What do the screens show for `CC1(N2CCCCC2)C(=O)c2ccccc2C1=O`?
DAX1 inh-1: 0; hcDAF12 agonist: 2; hgDAF12 agonist: 2; ssDAF-12 act: 1.0*; DAX1 inh-2: 0

Results for O=C(O)c1ccc(-c2noc(-c3ccc(F)cc3)n2)cc1 ?
DAX1 inh-1: 2; hcDAF12 agonist: 5.7*; hgDAF12 agonist: 13*; ssDAF-12 act: 0; DAX1 inh-2: 0

How did CCCN1C=CC(=CC=C(C#N)C#N)C=C1 do in these assays?
DAX1 inh-1: 1; hcDAF12 agonist: 2; hgDAF12 agonist: 0; ssDAF-12 act: -1; DAX1 inh-2: -1

How did COc1cccc(NC(=O)C(C)OC(=O)c2n[nH]c3ccccc23)c1 (stereo unspecified) do in these assays?
DAX1 inh-1: -1; hcDAF12 agonist: 1; hgDAF12 agonist: 11*; ssDAF-12 act: 0; DAX1 inh-2: 0

What do the screens show for `CCN1CCN(Cc2ccc(NC(=O)Nc3ccccc3)cc2)CC1`?
DAX1 inh-2: 3

What do the screens show for `COc1ccc(NC(=O)c2ccc3ncsc3c2)cc1`?
DAX1 inh-1: 0; hcDAF12 agonist: 1; hgDAF12 agonist: 10; ssDAF-12 act: 1.3*; DAX1 inh-2: 1

How did CC(/C=N/NC(=O)c1ccccc1C)=C\c1ccccc1 do in these assays?
DAX1 inh-1: 0; hcDAF12 agonist: 2; hgDAF12 agonist: 3; ssDAF-12 act: -1

How did Cn1c(=O)c2cc(S(=O)(=O)N3CCN(Cc4ccccc4)CC3)ccc2n(C)c1=O do in these assays?
DAX1 inh-1: 0; hcDAF12 agonist: 2; hgDAF12 agonist: 0; ssDAF-12 act: -1

What do the screens show for `Cn1c(N)c(C(=O)COC(=O)COc2ccc(Cl)cc2Cl)c(=O)n(C)c1=O`?
DAX1 inh-1: -1; hcDAF12 agonist: 0; hgDAF12 agonist: -1; ssDAF-12 act: -1; DAX1 inh-2: 1

Results for CCOc1ncccc1C(=O)OCC(=O)c1ccccc1Br ?
DAX1 inh-1: 0; hcDAF12 agonist: -2; hgDAF12 agonist: -1; ssDAF-12 act: 1.2*; DAX1 inh-2: 2

What do the screens show for `O=C(COC(=O)C1COc2ccccc2O1)NC(=O)Nc1ccc2c(c1)OCCO2` (stereo unspecified)?
DAX1 inh-1: -1; hcDAF12 agonist: 5.8*; hgDAF12 agonist: 4; ssDAF-12 act: 0; DAX1 inh-2: 1

What do the screens show for `O=C(N/N=C/c1cccc2ccccc12)c1ccccc1Cl`?
DAX1 inh-1: 0; hcDAF12 agonist: -2; hgDAF12 agonist: 2; ssDAF-12 act: -1; DAX1 inh-2: 0

How did CCC(C(=O)O)n1c2ccccc2c2cn[nH]c(=O)c21 (stereo unspecified) do in these assays?
DAX1 inh-1: 0; hcDAF12 agonist: 5; hgDAF12 agonist: 1; ssDAF-12 act: 1.0*; DAX1 inh-2: -1

Results for CN=C1S/C(=C/c2cc(C)n(Cc3ccccc3)c2C)C(=O)N1C ?
hcDAF12 agonist: -2; hgDAF12 agonist: 0; ssDAF-12 act: -1

How did Cc1ccc2nc(-c3ccccc3)c(Cc3ccsc3)n2c1 do in these assays?
DAX1 inh-1: 3; hcDAF12 agonist: 1; hgDAF12 agonist: 10; ssDAF-12 act: 2.1*

What do the screens show for `Cc1cccc(Nc2nc(-c3ccccn3)cs2)n1`?
DAX1 inh-1: 3; hcDAF12 agonist: 6.0*; hgDAF12 agonist: 13*; ssDAF-12 act: 1.1*; DAX1 inh-2: 0
